Measurements from paper PMC11006913.
Residue numbers refer to the chain shown, from its start.

Key:
Assay in all cases: PBM; 200 nM protein, PBS
Settings in all cases: dsDNA, one strand shown
SHOX [1] = target: SHOX (Homo sapiens, UniProt O15266 103-189)
VENTX [2] = target: T1, VENTX (Homo sapiens, UniProt O95231 78-163, R121Q)
T1 sequence: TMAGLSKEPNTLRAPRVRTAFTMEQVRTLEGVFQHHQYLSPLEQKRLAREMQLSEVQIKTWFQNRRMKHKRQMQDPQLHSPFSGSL

HOXB9 [3] = target: HOXB9 (Homo sapiens, UniProt P17482 171-250, T197M)
VENTX [4] = target: T2, VENTX (Homo sapiens, UniProt O95231 78-163)
T2 sequence: T1 sequence with Q44R

HOXA7 [5] = target: HOXA7 (Homo sapiens, UniProt P31268 116-202)
VENTX [6] = target: T3, VENTX (Homo sapiens, UniProt O95231 78-163, Y115F)
T3 sequence: T1 sequence with Y38F, Q44R

HOXA2 [7] = target: HOXA2 (Homo sapiens, UniProt O43364 129-215, R185T)
HOXB9 [8] = target: HOXB9 (Homo sapiens, UniProt P17482 171-250)
ALX3 [9] = target: ALX3 (Homo sapiens, UniProt O95076 139-225, N203Q)
HOXD13 [10] = target: HOXD13 (Homo sapiens, UniProt P35453 263-343, T313R)
SHOX [11] = target: SHOX (Homo sapiens, UniProt O15266 103-189, R173C)
HOXA2 [12] = target: HOXA2 (Homo sapiens, UniProt O43364 129-215, R185K)
HOXD13 [13] = target: HOXD13 (Homo sapiens, UniProt P35453 263-343)
ALX3 [14] = target: ALX3 (Homo sapiens, UniProt O95076 139-225)
VAX1 [15] = target: VAX1 (Homo sapiens, UniProt Q5SQQ9 86-172)
ALX3 [16] = target: ALX3 (Homo sapiens, UniProt O95076 139-225, L168Q)
HOXD13 [17] = target: HOXD13 (Homo sapiens, UniProt P35453 263-343, T313A)
HOXB9 [18] = target: HOXB9 (Homo sapiens, UniProt P17482 171-250, R186Q)
ALX3 [19] = target: ALX3 (Homo sapiens, UniProt O95076 139-225, L168V)
VAX1 [20] = target: VAX1 (Homo sapiens, UniProt Q5SQQ9 86-172, T142I)
HOXA2 [21] = target: HOXA2 (Homo sapiens, UniProt O43364 129-215, Y150S)
HOXA7 [22] = target: HOXA7 (Homo sapiens, UniProt P31268 116-202, W177C)
ALX3 [23] = target: ALX3 (Homo sapiens, UniProt O95076 139-225, N203S)
HOXA2 [24] = target: HOXA2 (Homo sapiens, UniProt O43364 129-215)
VAX1 [25] = target: VAX1 (Homo sapiens, UniProt Q5SQQ9 86-172, K157R)
HOXB6 [26] = target: HOXB6 (Homo sapiens, UniProt P17509 132-218, K202E)
HOXB6 [27] = target: HOXB6 (Homo sapiens, UniProt P17509 132-218)
HOXC9 [28] = target: HOXC9 (Homo sapiens, UniProt P31274 178-260, K195R)
HOXC9 [29] = target: HOXC9 (Homo sapiens, UniProt P31274 178-260)
HOXC9 [30] = target: HOXC9 (Homo sapiens, UniProt P31274 178-260, R193K)
HOXC9 [31] = target: HOXC9 (Homo sapiens, UniProt P31274 178-260, R222W)
ALX4 [32] = target: ALX4 (Homo sapiens, UniProt Q9H161 200-286)
ALX4 [33] = target: ALX4 (Homo sapiens, UniProt Q9H161 200-286, Q225E)
Sequence of ALX4 (Homo sapiens, UniProt Q9H161 200-286, Q225E) (Q9H161 200-286 Q225E): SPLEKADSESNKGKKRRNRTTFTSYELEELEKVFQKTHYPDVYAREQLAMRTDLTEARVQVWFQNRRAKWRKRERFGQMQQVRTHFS

Sequence of SHOX (Homo sapiens, UniProt O15266 103-189, R173C) (O15266 103-189 R173C): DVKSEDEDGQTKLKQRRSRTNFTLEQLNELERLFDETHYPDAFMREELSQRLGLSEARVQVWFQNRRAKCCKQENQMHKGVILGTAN
Sequence of SHOX (Homo sapiens, UniProt O15266 103-189) (O15266 103-189): as the sequence (O15266 103-189 R173C) above, with C71R counted along it
Sequence of VAX1 (Homo sapiens, UniProt Q5SQQ9 86-172, T142I) (Q5SQQ9 86-172 T142I): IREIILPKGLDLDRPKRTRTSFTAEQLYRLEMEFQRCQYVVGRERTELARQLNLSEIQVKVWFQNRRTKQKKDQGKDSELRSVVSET
Sequence of VAX1 (Homo sapiens, UniProt Q5SQQ9 86-172) (Q5SQQ9 86-172): as the sequence (Q5SQQ9 86-172 T142I) above, with I57T counted along it
Sequence of HOXA7 (Homo sapiens, UniProt P31268 116-202, W177C) (P31268 116-202 W177C): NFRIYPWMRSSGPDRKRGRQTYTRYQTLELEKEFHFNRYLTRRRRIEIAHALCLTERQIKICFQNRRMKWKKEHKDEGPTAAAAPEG
Sequence of VAX1 (Homo sapiens, UniProt Q5SQQ9 86-172, K157R) (Q5SQQ9 86-172 K157R): as the sequence (Q5SQQ9 86-172 T142I) above, with I57T, K72R counted along it
Sequence of HOXA7 (Homo sapiens, UniProt P31268 116-202) (P31268 116-202): as the sequence (P31268 116-202 W177C) above, with C62W counted along it
Sequence of HOXD13 (Homo sapiens, UniProt P35453 263-343, T313A) (P35453 263-343 T313A): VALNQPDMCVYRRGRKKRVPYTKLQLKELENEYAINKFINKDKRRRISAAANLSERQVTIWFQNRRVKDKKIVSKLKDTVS
Sequence of HOXC9 (Homo sapiens, UniProt P31274 178-260, K195R) (P31274 178-260 K195R): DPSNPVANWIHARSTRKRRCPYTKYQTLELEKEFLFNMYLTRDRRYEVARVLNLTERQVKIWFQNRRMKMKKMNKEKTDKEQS
Sequence of HOXC9 (Homo sapiens, UniProt P31274 178-260) (P31274 178-260): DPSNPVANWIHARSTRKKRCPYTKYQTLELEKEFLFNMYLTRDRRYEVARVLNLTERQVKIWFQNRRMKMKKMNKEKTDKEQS
Sequence of ALX4 (Homo sapiens, UniProt Q9H161 200-286) (Q9H161 200-286): as the sequence (Q9H161 200-286 Q225E) above, with E26Q counted along it
Sequence of HOXA2 (Homo sapiens, UniProt O43364 129-215, R185T) (O43364 129-215 R185T): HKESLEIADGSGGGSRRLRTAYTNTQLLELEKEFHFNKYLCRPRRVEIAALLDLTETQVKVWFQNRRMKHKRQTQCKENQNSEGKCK
Sequence of ALX3 (Homo sapiens, UniProt O95076 139-225, N203S) (O95076 139-225 N203S): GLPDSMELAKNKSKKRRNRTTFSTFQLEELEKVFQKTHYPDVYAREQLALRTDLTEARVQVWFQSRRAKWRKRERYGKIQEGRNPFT
Sequence of HOXD13 (Homo sapiens, UniProt P35453 263-343, T313R) (P35453 263-343 T313R): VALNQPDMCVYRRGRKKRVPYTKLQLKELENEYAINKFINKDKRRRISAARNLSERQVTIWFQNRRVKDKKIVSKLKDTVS
Sequence of HOXA2 (Homo sapiens, UniProt O43364 129-215, Y150S) (O43364 129-215 Y150S): as the sequence (O43364 129-215 R185T) above, with Y22S, T57R counted along it
Sequence of ALX3 (Homo sapiens, UniProt O95076 139-225, N203Q) (O95076 139-225 N203Q): as the sequence (O95076 139-225 N203S) above, with S65Q counted along it
Sequence of HOXB6 (Homo sapiens, UniProt P17509 132-218) (P17509 132-218): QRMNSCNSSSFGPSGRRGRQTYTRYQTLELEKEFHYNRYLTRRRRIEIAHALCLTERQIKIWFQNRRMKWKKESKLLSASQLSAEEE
Sequence of HOXA2 (Homo sapiens, UniProt O43364 129-215) (O43364 129-215): as the sequence (O43364 129-215 R185T) above, with T57R counted along it
Sequence of HOXD13 (Homo sapiens, UniProt P35453 263-343) (P35453 263-343): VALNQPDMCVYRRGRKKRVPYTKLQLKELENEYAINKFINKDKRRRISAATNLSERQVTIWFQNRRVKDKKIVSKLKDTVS
Sequence of HOXB9 (Homo sapiens, UniProt P17482 171-250, T197M) (P17482 171-250 T197M): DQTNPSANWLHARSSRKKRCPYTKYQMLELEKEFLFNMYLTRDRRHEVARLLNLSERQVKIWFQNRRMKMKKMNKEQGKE
Sequence of HOXB6 (Homo sapiens, UniProt P17509 132-218, K202E) (P17509 132-218 K202E): as the sequence (P17509 132-218) above, with K71E counted along it
Sequence of HOXC9 (Homo sapiens, UniProt P31274 178-260, R222W) (P31274 178-260 R222W): as the sequence (P31274 178-260) above, with R45W counted along it
Sequence of HOXC9 (Homo sapiens, UniProt P31274 178-260, R193K) (P31274 178-260 R193K): as the sequence (P31274 178-260) above, with R16K counted along it
Sequence of ALX3 (Homo sapiens, UniProt O95076 139-225) (O95076 139-225): as the sequence (O95076 139-225 N203S) above, with S65N counted along it
Sequence of HOXB9 (Homo sapiens, UniProt P17482 171-250, R186Q) (P17482 171-250 R186Q): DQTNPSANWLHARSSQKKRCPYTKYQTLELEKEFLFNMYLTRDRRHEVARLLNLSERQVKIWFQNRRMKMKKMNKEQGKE
Sequence of HOXA2 (Homo sapiens, UniProt O43364 129-215, R185K) (O43364 129-215 R185K): as the sequence (O43364 129-215 R185T) above, with T57K counted along it
Sequence of HOXB9 (Homo sapiens, UniProt P17482 171-250) (P17482 171-250): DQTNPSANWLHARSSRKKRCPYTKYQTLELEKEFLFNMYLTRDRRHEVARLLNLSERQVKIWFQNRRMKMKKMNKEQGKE
Sequence of ALX3 (Homo sapiens, UniProt O95076 139-225, L168V) (O95076 139-225 L168V): as the sequence (O95076 139-225 N203S) above, with L30V, S65N counted along it
Sequence of ALX3 (Homo sapiens, UniProt O95076 139-225, L168Q) (O95076 139-225 L168Q): as the sequence (O95076 139-225 N203S) above, with L30Q, S65N counted along it

CCCACGGC
binding signal (SHOX [1]): 6.91 upbm affinity estimate (log intensity, higher = more binding, comparable within an allelic series) | binding signal (VENTX [2]): 7.88 upbm affinity estimate (log intensity, higher = more binding, comparable within an allelic series) | binding signal (HOXB9 [3]): 8.38 upbm affinity estimate (log intensity, higher = more binding, comparable within an allelic series) | binding signal (VENTX [4]): 7.71 upbm affinity estimate (log intensity, higher = more binding, comparable within an allelic series) | binding signal (HOXA7 [5]): 8.48 upbm affinity estimate (log intensity, higher = more binding, comparable within an allelic series) | binding signal (VENTX [6]): 7.87 upbm affinity estimate (log intensity, higher = more binding, comparable within an allelic series) | binding signal (HOXA2 [7]): 7.17 upbm affinity estimate (log intensity, higher = more binding, comparable within an allelic series) | binding signal (HOXB9 [8]): 8.1 upbm affinity estimate (log intensity, higher = more binding, comparable within an allelic series) | binding signal (ALX3 [9]): 7.69 upbm affinity estimate (log intensity, higher = more binding, comparable within an allelic series) | binding signal (HOXD13 [10]): 9.39 upbm affinity estimate (log intensity, higher = more binding, comparable within an allelic series) | binding signal (SHOX [11]): 7.08 upbm affinity estimate (log intensity, higher = more binding, comparable within an allelic series) | binding signal (HOXA2 [12]): 10 upbm affinity estimate (log intensity, higher = more binding, comparable within an allelic series) | binding signal (HOXD13 [13]): 9.4 upbm affinity estimate (log intensity, higher = more binding, comparable within an allelic series) | binding signal (ALX3 [14]): 7.64 upbm affinity estimate (log intensity, higher = more binding, comparable within an allelic series) | binding signal (VAX1 [15]): 6.92 upbm affinity estimate (log intensity, higher = more binding, comparable within an allelic series) | binding signal (ALX3 [16]): 7.79 upbm affinity estimate (log intensity, higher = more binding, comparable within an allelic series) | binding signal (HOXD13 [17]): 9.58 upbm affinity estimate (log intensity, higher = more binding, comparable within an allelic series) | binding signal (HOXB9 [18]): 8.18 upbm affinity estimate (log intensity, higher = more binding, comparable within an allelic series) | binding signal (ALX3 [19]): 7.77 upbm affinity estimate (log intensity, higher = more binding, comparable within an allelic series) | binding signal (VAX1 [20]): 6.93 upbm affinity estimate (log intensity, higher = more binding, comparable within an allelic series) | binding signal (HOXA2 [21]): 10.4 upbm affinity estimate (log intensity, higher = more binding, comparable within an allelic series) | binding signal (HOXA7 [22]): 8.45 upbm affinity estimate (log intensity, higher = more binding, comparable within an allelic series) | binding signal (ALX3 [23]): 7.71 upbm affinity estimate (log intensity, higher = more binding, comparable within an allelic series) | binding signal (HOXA2 [24]): 7.04 upbm affinity estimate (log intensity, higher = more binding, comparable within an allelic series) | binding signal (VAX1 [25]): 6.78 upbm affinity estimate (log intensity, higher = more binding, comparable within an allelic series)

TCAAGTAA
binding signal (SHOX [1]): 8.54 upbm affinity estimate (log intensity, higher = more binding, comparable within an allelic series)

GAATTACA
binding signal (SHOX [1]): 9.41 upbm affinity estimate (log intensity, higher = more binding, comparable within an allelic series)

GCTCCGAC
binding signal (SHOX [1]): 7.2 upbm affinity estimate (log intensity, higher = more binding, comparable within an allelic series) | binding signal (VENTX [2]): 8.1 upbm affinity estimate (log intensity, higher = more binding, comparable within an allelic series) | binding signal (VENTX [4]): 8.29 upbm affinity estimate (log intensity, higher = more binding, comparable within an allelic series) | binding signal (VENTX [6]): 8.19 upbm affinity estimate (log intensity, higher = more binding, comparable within an allelic series) | binding signal (HOXB6 [26]): 9.12 upbm affinity estimate (log intensity, higher = more binding, comparable within an allelic series) | binding signal (SHOX [11]): 7.25 upbm affinity estimate (log intensity, higher = more binding, comparable within an allelic series) | binding signal (HOXB6 [27]): 9.05 upbm affinity estimate (log intensity, higher = more binding, comparable within an allelic series)

CGTGAGAG
binding signal (SHOX [1]): 7.22 upbm affinity estimate (log intensity, higher = more binding, comparable within an allelic series) | binding signal (VENTX [2]): 8.23 upbm affinity estimate (log intensity, higher = more binding, comparable within an allelic series) | binding signal (HOXC9 [28]): 9.74 upbm affinity estimate (log intensity, higher = more binding, comparable within an allelic series) | binding signal (VENTX [4]): 8.19 upbm affinity estimate (log intensity, higher = more binding, comparable within an allelic series) | binding signal (VENTX [6]): 8.23 upbm affinity estimate (log intensity, higher = more binding, comparable within an allelic series) | binding signal (HOXC9 [29]): 9.82 upbm affinity estimate (log intensity, higher = more binding, comparable within an allelic series) | binding signal (SHOX [11]): 7.25 upbm affinity estimate (log intensity, higher = more binding, comparable within an allelic series) | binding signal (HOXC9 [30]): 9.77 upbm affinity estimate (log intensity, higher = more binding, comparable within an allelic series) | binding signal (HOXC9 [31]): 9.81 upbm affinity estimate (log intensity, higher = more binding, comparable within an allelic series)

CCGGTCTC
binding signal (SHOX [1]): 7.18 upbm affinity estimate (log intensity, higher = more binding, comparable within an allelic series) | binding signal (VENTX [2]): 8.15 upbm affinity estimate (log intensity, higher = more binding, comparable within an allelic series) | binding signal (VENTX [4]): 8.23 upbm affinity estimate (log intensity, higher = more binding, comparable within an allelic series) | binding signal (HOXA7 [5]): 8.45 upbm affinity estimate (log intensity, higher = more binding, comparable within an allelic series) | binding signal (ALX4 [32]): 8.33 upbm affinity estimate (log intensity, higher = more binding, comparable within an allelic series) | binding signal (VENTX [6]): 8.1 upbm affinity estimate (log intensity, higher = more binding, comparable within an allelic series) | binding signal (ALX4 [33]): 8.34 upbm affinity estimate (log intensity, higher = more binding, comparable within an allelic series) | binding signal (SHOX [11]): 7.23 upbm affinity estimate (log intensity, higher = more binding, comparable within an allelic series) | binding signal (VAX1 [15]): 7.31 upbm affinity estimate (log intensity, higher = more binding, comparable within an allelic series) | binding signal (VAX1 [20]): 7.3 upbm affinity estimate (log intensity, higher = more binding, comparable within an allelic series) | binding signal (HOXA7 [22]): 8.44 upbm affinity estimate (log intensity, higher = more binding, comparable within an allelic series) | binding signal (VAX1 [25]): 7.04 upbm affinity estimate (log intensity, higher = more binding, comparable within an allelic series)
